A number with no mark means an inactive call. Records with an inconclusive call do not appear. Where a call stands in place of a potency, no number is given. Calls of active or inactive are those of the source. Unless noted, calls follow the shape of the dose curve; as a rule, active = well fitted curve in the direction sought with a large enough effect; inconclusive = small, poorly fitted or top-dose-only effect, or another doubt; inactive = no such curve, though single readings can be large; an effect the other way counts as inactive or inconclusive.
What was measured:
[1] = biological target: Lysosomal acid glucosylceramidase (Homo sapiens) (UniProt P04062); test: Glucocerebrosidase-p2 (AID 348; in the data active = potency below about 10 µM; also: potency is read from the fitted curve at half-maximal effect); conditions: purified GBA, blue fluorogenic substrate, 40 min
Sequence of Lysosomal acid glucosylceramidase (Homo sapiens) (P04062 whole entry, looked up): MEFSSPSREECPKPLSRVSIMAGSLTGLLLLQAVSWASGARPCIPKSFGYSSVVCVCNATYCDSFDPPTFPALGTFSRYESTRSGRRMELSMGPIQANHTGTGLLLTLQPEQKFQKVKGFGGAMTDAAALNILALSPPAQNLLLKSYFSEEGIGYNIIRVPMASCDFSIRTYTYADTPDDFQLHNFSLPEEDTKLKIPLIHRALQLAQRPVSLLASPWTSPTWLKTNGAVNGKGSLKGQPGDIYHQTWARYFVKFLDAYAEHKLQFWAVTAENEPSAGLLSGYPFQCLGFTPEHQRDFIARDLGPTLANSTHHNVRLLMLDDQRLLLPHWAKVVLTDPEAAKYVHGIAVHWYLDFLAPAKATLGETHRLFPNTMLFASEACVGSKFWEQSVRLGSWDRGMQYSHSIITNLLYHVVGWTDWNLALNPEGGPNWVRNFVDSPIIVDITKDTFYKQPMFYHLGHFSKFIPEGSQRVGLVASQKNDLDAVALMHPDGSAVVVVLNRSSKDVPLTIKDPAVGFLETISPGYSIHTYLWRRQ
In short: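 Normal human glucocerebrosidase (0.2 nM) with blue fluorogenic substrate (80 uM final) in citrate/phosphate pH 5.9 with 10mM sodium taurocholate, 0.01% tween-20; 40 min RT, NaOH/glycine stop; fluorescence Ex 365/Em 440; AC50 from a titration from 0.6 nM upwards.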

[2] = AP1 Signaling Pathway (AID 357; active = well fitted curve in either direction with a large enough effect, not every such curve was filed as active;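 also: ME-180 reporter cells stimulated with EGF at its EC50 level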); conditions: ME-180 AP-1-bla reporter, EGF-induced, beta-lactamase ratio, 5 h; at 7.69 µM (top of the series) unless noted
In short: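 A ratiometric CCF4 readout (405 nm excitation; 460 and 530 nm emission) quantified AP-1-driven beta-lactamase in ME-180 cells after 5 h with compound and EC50 EGF; AC50 values were derived for activators and inhibitors.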

[3] = biological target: Cytochrome P450 1A2 (Homo sapiens) (UniProt P05177); test: p450-cyp1a2 (AID 410; calls by dose curve; also: potency is read from the fitted curve at half-maximal effect); conditions: recombinant CYP1A2, luciferin-ME demethylation, luminescence; series mostly up to 57 µM
Sequence of Cytochrome P450 1A2 (Homo sapiens) (P05177 whole entry, looked up): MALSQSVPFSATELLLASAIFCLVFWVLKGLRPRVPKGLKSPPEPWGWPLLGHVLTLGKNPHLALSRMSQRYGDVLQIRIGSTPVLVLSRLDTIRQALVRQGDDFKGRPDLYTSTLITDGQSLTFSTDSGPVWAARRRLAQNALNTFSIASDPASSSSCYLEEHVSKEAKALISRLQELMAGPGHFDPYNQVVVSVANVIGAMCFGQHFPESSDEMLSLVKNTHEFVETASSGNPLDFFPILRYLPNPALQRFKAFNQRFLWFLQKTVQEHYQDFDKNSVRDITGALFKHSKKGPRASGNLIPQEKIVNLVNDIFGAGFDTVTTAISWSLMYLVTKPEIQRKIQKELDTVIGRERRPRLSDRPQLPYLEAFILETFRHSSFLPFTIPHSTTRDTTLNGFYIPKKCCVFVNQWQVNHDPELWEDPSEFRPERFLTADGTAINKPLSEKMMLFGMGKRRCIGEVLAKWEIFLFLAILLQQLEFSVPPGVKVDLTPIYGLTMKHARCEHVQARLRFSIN
In short: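 20nM CYP1A2, 100uM Luciferin-ME (=Km), 100mM KPO4; cpd 10 min RT; +NADPH regen, 60 min RT; stop/detect 20 min; luminescence. Normalized to furafylline 57 uM = full inhibition.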

[4] = NFAT Signaling Pathway (AID 444; active = well fitted curve in either direction with a large enough effect, not every such curve was filed as active;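 also: carbachol stimulus at about its EC50 of 1 µM final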); conditions: Jurkat NFAT-bla M1, carbachol, beta-lactamase ratio, 5 h; at 7.69 µM (top of the series) unless noted
In short: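 Jurkat cells with NFAT-driven β-lactamase reporter and co-expressed M1 receptor, stimulated with carbachol (final 1 uM, ~EC50), compound titration, 5 h at 37 °C. CCF4 loaded 1 h at RT; 460/530 nm ratio gave %activity and AC50.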

[5] = Stat Signaling Pathway (AID 446; active = well fitted curve in either direction with a large enough effect, not every such curve was filed as active;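 also: ME-180 cervical cancer cells given 40 pM IL-6 alongside compound; SIE-controlled beta-lactamase reporter measured as 460/530 nm FRET emission ratio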); conditions: ME-180 SIE beta-lactamase reporter, IL-6 stimulated, 5 h; at 7.69 µM (top of the series) unless noted
In short: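 Compound effects on IL-6-induced STAT reporter activity were measured in ME-180 cells. After overnight culture, cells were co-treated with 40 pM IL-6 for 5 hrs before beta-lactamase substrate loading at room temperature.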

[6] = biological target: Glucocorticoid receptor (Homo sapiens) (UniProt P04150); test: GR-GFP Redistribution (AID 450;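 active = compounds whose dose series gives a full or clear partial fitted curve of increased nuclear translocation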; also: potency is read from the fitted curve at half-maximal effect); conditions: U2OS GR-GFP nuclear translocation, laser cytometry, 2 h
Sequence of Glucocorticoid receptor (Homo sapiens) (P04150 whole entry, looked up, the tested form may be a part): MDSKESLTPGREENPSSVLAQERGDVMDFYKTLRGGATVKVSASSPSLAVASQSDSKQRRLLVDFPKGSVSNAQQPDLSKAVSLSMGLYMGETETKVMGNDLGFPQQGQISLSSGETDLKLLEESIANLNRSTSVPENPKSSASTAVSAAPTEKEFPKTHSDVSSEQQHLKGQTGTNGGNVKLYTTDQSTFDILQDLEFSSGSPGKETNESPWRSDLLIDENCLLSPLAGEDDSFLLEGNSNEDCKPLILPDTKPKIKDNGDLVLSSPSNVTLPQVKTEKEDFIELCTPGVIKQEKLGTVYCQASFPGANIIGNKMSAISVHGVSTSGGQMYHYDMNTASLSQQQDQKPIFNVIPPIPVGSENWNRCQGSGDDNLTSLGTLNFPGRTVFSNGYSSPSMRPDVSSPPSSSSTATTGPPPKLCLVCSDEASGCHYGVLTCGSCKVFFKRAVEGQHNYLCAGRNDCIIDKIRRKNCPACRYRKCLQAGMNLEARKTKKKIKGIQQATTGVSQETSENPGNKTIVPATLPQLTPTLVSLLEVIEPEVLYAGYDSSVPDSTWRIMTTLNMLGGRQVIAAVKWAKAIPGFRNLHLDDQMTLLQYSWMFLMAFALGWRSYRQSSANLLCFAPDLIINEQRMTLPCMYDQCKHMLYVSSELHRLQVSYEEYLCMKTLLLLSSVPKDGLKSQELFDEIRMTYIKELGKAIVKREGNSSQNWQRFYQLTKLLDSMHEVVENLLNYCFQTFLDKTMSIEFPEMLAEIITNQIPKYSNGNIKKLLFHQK

[7] = biological target: Glucocorticoid receptor (Homo sapiens) (UniProt P04150); test: GR-EFC Redistribution (AID 451; calls by dose curve; also: potency is read from the fitted curve at half-maximal effect); conditions: CHO-K1 GR-EFC translocation, beta-gal luminescence, 2 h
In short: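 CHO-K1 cells expressing nuclear EA and GR-ED fragments of b-gal; compounds titrated up to 46 uM final, 2 h at 37 C. GR nuclear translocation read as complemented b-gal luminescence after 1 h RT detection.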

[8] = biological target: Mitogen-activated protein kinase 10 (Mus musculus) (UniProt Q61831); test: JNK3 AlphaScreen Assay (AID 530; active = well fitted curve in either direction with a large enough effect, not every such curve was filed as active;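 also: kinase came from lysate of stimulated human HepG2 cells; signal reports phosphorylation of biotinylated GST-cJun 1-79 at Ser73 with 10 µM ATP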); conditions: JNK3 lysate, c-Jun phosphorylation; series mostly up to 57.1 µM
In short: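 HepG2 lysate (IL-1b/TNFa pre-activated) + biotin-GST-cJun 1-79 + anti-pSer73 cJun; cpd titration, 15 min RT; ATP 10 uM start; Tris pH 7.6, MgCl2, DTT, vanadate; beads in EDTA buffer; AlphaScreen.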

[9] = biological target: 3',5'-cyclic-AMP phosphodiesterase 4B (Homo sapiens) (UniProt Q07343); test: qHTS Assay for Inhibitors of PDE-IV (AID 607; active = well fitted activation curve with a large enough effect in the main read-out, with a control signal flat, not every such curve was filed as active); conditions: HEK293 ACTOne CNG channel cells, membrane potential fluorescence; series mostly up to 22.9 µM
Sequence of 3',5'-cyclic-AMP phosphodiesterase 4B (Homo sapiens) (Q07343 whole entry, looked up): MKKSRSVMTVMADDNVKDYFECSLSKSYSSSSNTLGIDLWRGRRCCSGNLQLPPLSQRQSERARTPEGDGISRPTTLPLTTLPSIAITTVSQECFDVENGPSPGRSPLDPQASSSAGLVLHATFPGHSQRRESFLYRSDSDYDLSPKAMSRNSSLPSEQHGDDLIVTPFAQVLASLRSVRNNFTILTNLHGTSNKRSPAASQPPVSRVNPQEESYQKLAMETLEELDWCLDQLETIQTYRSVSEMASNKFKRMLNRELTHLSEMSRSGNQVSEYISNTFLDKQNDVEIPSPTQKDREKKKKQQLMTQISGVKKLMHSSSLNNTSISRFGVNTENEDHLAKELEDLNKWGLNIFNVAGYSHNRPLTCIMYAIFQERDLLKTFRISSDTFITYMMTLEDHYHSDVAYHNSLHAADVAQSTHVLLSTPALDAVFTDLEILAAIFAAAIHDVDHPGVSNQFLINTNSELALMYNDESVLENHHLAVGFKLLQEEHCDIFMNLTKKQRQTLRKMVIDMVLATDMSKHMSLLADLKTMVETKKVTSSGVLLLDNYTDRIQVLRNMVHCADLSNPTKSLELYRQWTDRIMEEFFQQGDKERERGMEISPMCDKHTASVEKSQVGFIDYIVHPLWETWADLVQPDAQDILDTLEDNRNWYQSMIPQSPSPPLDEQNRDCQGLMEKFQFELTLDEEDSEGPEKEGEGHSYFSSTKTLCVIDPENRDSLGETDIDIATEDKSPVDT
In short: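 ACTOne HEK293 cells carry a modified cAMP-gated CNG channel and express endogenous PDE4; plated 1000 cells/well, compounds up to 22.9 uM final. Membrane-potential dye fluorescence (ex 535/em 590) was read; parental cells received 10 uM forskolin + 100 uM RO 20-1724.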

[10] = biological target: Cytochrome P450 3A4 (Homo sapiens) (UniProt P08684); test: qHTS Assay for Activators of Cytochrome P450 3A4 (AID 885); conditions: recombinant CYP3A4, Luciferin-PPXE luminescence, 60 min; series mostly up to 57.1 µM; also: nearly all actives have a fitted effect of over 65% in size
Sequence of Cytochrome P450 3A4 (Homo sapiens) (P08684 whole entry, looked up): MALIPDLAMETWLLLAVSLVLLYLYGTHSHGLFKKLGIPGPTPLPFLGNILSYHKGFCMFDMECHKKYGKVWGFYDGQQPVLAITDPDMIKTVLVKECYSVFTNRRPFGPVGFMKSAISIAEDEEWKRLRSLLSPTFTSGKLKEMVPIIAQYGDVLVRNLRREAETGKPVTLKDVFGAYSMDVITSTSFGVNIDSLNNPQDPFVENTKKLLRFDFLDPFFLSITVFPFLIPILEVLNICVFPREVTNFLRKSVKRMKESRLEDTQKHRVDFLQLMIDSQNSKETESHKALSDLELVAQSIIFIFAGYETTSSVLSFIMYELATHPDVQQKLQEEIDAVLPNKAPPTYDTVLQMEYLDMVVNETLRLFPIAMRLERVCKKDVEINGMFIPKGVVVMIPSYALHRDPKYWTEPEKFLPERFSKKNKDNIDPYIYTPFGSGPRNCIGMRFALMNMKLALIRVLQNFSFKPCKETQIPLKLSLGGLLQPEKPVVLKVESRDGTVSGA
In short: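 CYP3A4 activity: Luciferin-PPXE O-dealkylation, 25uM substrate, 200mM KPO4, RT throughout. Read-out is luciferase luminescence; higher values reflect activation.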

[11] = biological target: Dual specificity protein kinase CLK4 (Homo sapiens) (UniProt Q9HAZ1); test: qHTS Assay for Inhibitors of CDC-like Kinase 4 (Kinase-Glo Assay) (AID 1770); conditions: recombinant Clk4, Kinase-Glo ATP depletion luminescence; series mostly up to 66.7 µM; also: nearly all actives have a fitted effect of over 65% in size
Sequence of Dual specificity protein kinase CLK4 (Homo sapiens) (Q9HAZ1 whole entry, looked up): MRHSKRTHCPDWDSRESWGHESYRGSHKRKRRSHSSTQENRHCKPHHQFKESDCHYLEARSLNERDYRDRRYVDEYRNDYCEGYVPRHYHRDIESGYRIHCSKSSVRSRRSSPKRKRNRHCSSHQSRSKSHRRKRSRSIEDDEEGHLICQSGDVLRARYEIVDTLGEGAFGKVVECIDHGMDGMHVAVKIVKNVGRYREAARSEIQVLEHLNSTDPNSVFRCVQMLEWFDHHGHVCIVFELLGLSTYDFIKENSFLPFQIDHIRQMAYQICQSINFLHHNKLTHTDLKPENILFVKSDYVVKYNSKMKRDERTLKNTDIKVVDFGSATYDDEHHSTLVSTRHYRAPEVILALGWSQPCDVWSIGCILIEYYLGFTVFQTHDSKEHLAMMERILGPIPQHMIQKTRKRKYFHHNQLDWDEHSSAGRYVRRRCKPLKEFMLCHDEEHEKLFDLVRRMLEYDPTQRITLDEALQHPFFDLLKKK
In short: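 Readout: Kinase-Glo luminescence from ATP left after a 4.5 h room-temperature reaction of 25 nM Clk4 with 100 uM RS peptide and 1 uM ATP (final). Buffer: 25 mM Tris pH 7.5, 10 mM MgCl2.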

[12] = biological target: Dual specificity protein kinase CLK4 (Homo sapiens) (UniProt Q9HAZ1); test: qHTS Assay for Inhibitors of CDC-like Kinase 4 (ADP-Glo Assay) (AID 1771); conditions: recombinant CLK4, ADP-Glo luminescence; series mostly up to 80 µM; also: nearly all actives have a fitted effect of over 70% in size
In short: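 25 nM Clk4, 100 uM RS peptide, 1 uM ATP (final); 2 mM MgCl2, 0.5 mM EGTA, 2.5 mM DTT, 0.01% Triton X-100; 1 hr RT. ADP-Glo readout: ATP depletion 45 min, conversion/luciferase 30 min, luminescence.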

[13] = biological target: Dual specificity protein kinase CLK4 (Homo sapiens) (UniProt Q9HAZ1); test: qHTS Assay for Inhibitors of CDC-like Kinase 4 (ADP-FP Assay) (AID 1795); conditions: Transcreener ADP fluorescence polarization; series mostly up to 50 µM;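 also: recombinant human CLK4 phosphorylating RS repeat peptide at 1 µM ATP; nearly all actives have a fitted effect of over 60% in size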
In short: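 FP readout: Orange Transcreener ADP2 tracer (4 nM) plus ADP antibody, read after 30 min at room temperature. Kinase step: 6.25 nM Clk4, 100 uM RS peptide, 1 uM ATP, pH 7.5, 1 h.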

[14] = biological target: Ubiquitin carboxyl-terminal hydrolase 1 (Homo sapiens) (UniProt O94782); test: Inhibitors of USP1/UAF1: Pilot qHTS (AID 504865); conditions: purified USP1/UAF1, Ub-rhodamine cleavage fluorescence; series mostly up to 54.9 µM;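 also: rhodamine fluorescence freed from ubiquitin-rhodamine substrate followed over time; top concentration of the series differs between compounds; nearly all actives have a fitted effect of over 35% in size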
Sequence of Ubiquitin carboxyl-terminal hydrolase 1 (Homo sapiens) (O94782 whole entry, looked up): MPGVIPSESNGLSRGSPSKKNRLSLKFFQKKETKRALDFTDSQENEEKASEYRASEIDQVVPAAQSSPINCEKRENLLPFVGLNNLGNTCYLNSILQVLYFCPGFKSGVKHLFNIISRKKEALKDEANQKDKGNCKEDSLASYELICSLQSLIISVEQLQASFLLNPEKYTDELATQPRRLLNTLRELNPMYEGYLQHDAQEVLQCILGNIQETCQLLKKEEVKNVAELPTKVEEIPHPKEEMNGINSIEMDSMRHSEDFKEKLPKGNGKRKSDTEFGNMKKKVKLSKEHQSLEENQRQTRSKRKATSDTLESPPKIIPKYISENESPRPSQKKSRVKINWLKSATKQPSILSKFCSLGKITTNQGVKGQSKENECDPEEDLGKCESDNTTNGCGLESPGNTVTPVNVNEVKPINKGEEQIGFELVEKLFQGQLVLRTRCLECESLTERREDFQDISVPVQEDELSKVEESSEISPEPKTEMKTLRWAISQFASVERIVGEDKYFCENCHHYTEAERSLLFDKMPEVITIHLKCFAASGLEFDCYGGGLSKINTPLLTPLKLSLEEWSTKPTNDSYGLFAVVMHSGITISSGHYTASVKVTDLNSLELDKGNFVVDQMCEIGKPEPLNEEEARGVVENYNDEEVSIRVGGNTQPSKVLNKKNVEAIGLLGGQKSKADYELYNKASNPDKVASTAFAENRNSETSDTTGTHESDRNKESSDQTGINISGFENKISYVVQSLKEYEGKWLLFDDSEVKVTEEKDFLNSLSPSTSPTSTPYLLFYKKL
In short: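 1nM USP1/UAF1 + cpd, 15 min RT; start w/ Ub-Rho 150nM final; kinetic FL 480/540 nm, 6 reads q60 s. Buffer 50mM HEPES pH 7.8, 0.5mM EDTA, 1mM TCEP, 0.01% Tween-20, 0.1 mg/ml BSA.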

[15] = Primary qHTS for small molecule stabilizers of the endoplasmic reticulum resident proteome: Secreted ER Calcium Modulated Protein (SERCaMP) assay (AID 1508630); conditions: SH-SY5Y GLuc-SERCaMP (Gaussia luciferase released on ER calcium loss) secretion, thapsigargin, luminescence; series mostly up to 38.4 µM
In short: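 The SH-SY5Y reporter protocol was run at 3 concentrations up to 38.3 uM (primary) or 11 concentrations (follow-up): 16 h compound, 100 nM thapsigargin for 4 h, then extracellular luciferase luminescence.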

[16] = qHTS Assay for Identification of Small Molecule Agonists for Hypoxia Response Element Signaling Pathway (AID 914; active = well fitted activation curve with a large enough effect in the signal ratio, with a control signal flat, not every such curve was filed as active; the % refers to the signal ratio); conditions: ME-180 (cervical carcinoma) HRE-bla reporter, beta-lactamase ratio, CoCl2, 17 h; activation: hits give high values
In short: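 HRE-bla ME-180 cells, overnight plating in Opti-MEM with 0.5% dialyzed FBS; cpd titration + EC50 CoCl2, 17 h, 37 degrees Celsius; CCF4 2.5 h RT; 460/530 nm ratio; AC50.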

[17] = biological target: Cytochrome P450 2C9 (Homo sapiens) (UniProt P11712); test: qHTS Assay for Inhibitors and Substrates of Cytochrome P450 2C9 (AID 883); conditions: recombinant CYP2C9, luciferin-H luminescence, 60 min; series mostly up to 57.1 µM; also: potency is read from the fitted curve at half-maximal effect; nearly all actives have a fitted effect of over 60% in size
Sequence of Cytochrome P450 2C9 (Homo sapiens) (P11712 whole entry, looked up): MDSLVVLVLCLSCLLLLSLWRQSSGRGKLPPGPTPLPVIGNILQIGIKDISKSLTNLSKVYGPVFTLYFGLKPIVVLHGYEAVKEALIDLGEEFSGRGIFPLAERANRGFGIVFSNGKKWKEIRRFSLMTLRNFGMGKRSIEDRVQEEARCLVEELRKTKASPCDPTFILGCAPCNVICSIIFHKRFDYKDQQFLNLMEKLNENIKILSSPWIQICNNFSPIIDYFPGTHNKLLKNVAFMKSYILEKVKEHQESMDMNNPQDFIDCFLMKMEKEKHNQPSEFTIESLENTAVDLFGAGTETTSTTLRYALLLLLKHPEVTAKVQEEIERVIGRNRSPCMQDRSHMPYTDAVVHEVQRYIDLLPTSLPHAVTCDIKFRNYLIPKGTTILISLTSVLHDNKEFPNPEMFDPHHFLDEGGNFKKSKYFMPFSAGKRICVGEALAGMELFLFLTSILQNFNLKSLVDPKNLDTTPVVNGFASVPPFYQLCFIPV
In short: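 10nM CYP2C9 + 100uM Luciferin-H (=KM), 25mM KPO4; cpd 10 min 37C; NADPH regen, 60 min 37C; stop/detect with P450 Glo-Buffer 20 min; luminescence. Norm. to 57uM sulphaphenazole as full inhibition.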

[18] = biological target: Cytochrome P450 3A4 (Homo sapiens) (UniProt P08684); test: qHTS Assay for Inhibitors and Substrates of Cytochrome P450 3A4 (AID 884); conditions: recombinant CYP3A4, Luciferin-PPXE luminescence; series mostly up to 57.1 µM; also: potency is read from the fitted curve at half-maximal effect; nearly all actives have a fitted effect of over 50% in size
In short: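 Luminescent readout of luciferin produced by CYP3A4 (20 nM) dealkylation of Luciferin-PPXE, 25 uM (its KM). NADPH-driven reaction ran 60 min at RT after 10 min compound preincubation; data scaled to 57 uM ketoconazole as 100% inhibition.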

Structure (SMILES) | Potency [1] | activity change, negative = inhibition [2] | Potency [3] | activity change, negative = inhibition [4] | activity, negative = inhibition [5] | Potency [6] | Potency [7] | Potency [8] | Potency [9] | Potency [10] | Potency [11] | Potency [12] | Potency [13] | Potency [14] | outcome [15] | activation [16] | Potency [17] | Potency [18]
Cc1nc2cnc(Oc3ccccc3)nc2n(C2CC2)c1=O | > 11.4 µM | -5.18% | 10 µM (active) | -1.18% | -14.1% | > 9.22 µM | > 46 µM | inactive | inactive | inactive | inactive | inactive | inactive | inactive | inactive |  |  | 
COc1ccc(-n2c(=O)c(-c3ccccc3)nc3cncnc32)cc1 | > 11.4 µM | -26.7% | 3.98 µM (active) | 8.64% | -9.27% | > 9.22 µM | > 46 µM | inactive | inactive | inactive | inactive | inactive | inactive | inactive | inactive |  |  | 
COc1ccc(-n2c(=O)c(-c3ccccc3)nc3cnc(N4CCOCC4)nc32)cc1 | > 11.4 µM | 5.32% | 15.8 µM (active) | 6.27% | 6.26% | > 9.22 µM | > 46 µM | inactive | inactive |  | inactive | inactive | inactive | inactive | inactive | -1.88% |  | 
CS(=O)(=O)Nc1cccc(-c2cncnc2NCc2ccccc2)c1 | > 11.4 µM | -1.31% | 25.1 µM (active) | 3.36% | -2.08% | > 46 µM | > 46 µM | inactive |  | inactive | inactive | inactive | inactive | inactive | inactive |  | 0.398 µM (active) | 0.631 µM (active)
CN1CCN(c2ncncc2-c2cccnc2)CC1 | > 11.4 µM | 2.82% | 25.1 µM (active) | -6.42% | -20.2% | > 46 µM | > 46 µM | inactive | inactive | inactive | inactive | inactive | inactive | inactive | inactive |  |  | 
CCNc1ncc2nc(-c3ccc(OC)cc3)c(=O)n(CCC#N)c2n1 | > 11.4 µM | -5.2% | 10 µM (active) | -15.6% | -7.35% | > 9.22 µM | > 46 µM | inactive | inactive | inactive | inactive | inactive | inactive | inactive | inactive |  |  | 
